The campaign covered roughly 340,000 compounds. About 12,000 (3.5%) were called active. Another 18% or so got no clear call; they are omitted. The sample holds actives, similar compounds and a random draw of the others, so the mix is not that of the screen. Values without a mark were called inactive. The call rests on the fitted dose curve; in most records, active means well fitted inhibition curve with a large enough effect; inconclusive means small, poorly fitted or top-dose-only effect, or another doubt; inactive means no such curve, though single readings can be large or run the other way.
On the % scale 0 is the no-effect control and ±100 the full control effect.

This experiment in a line: qHTS Assay for Inhibitors of Hepatitis C Virus (HCV). As to conditions: Huh7.5.1 HCVcc-Cre infection, luciferase reporter, 44 h; series mostly up to 41.8 µM; activity change, negative = inhibition: at the top concentration. From the text: Hepatitis C virus (HCV) infects about 200 million people in the world. Many infected people progress to chronic liver disease including cirrhosis with a risk of developing liver cancer. To date, there is no effective vaccine for hepatitis C. Current therapy based on interferon is only effective in about half of the patients and is associated with significant adverse effects. The fraction of people with HCV who can complete a successful treatment is estimated to be no more than 10 percent. Recent development of direct-acting antivirals against HCV, such as protease and polymerase inhibitors, is promising but still requires combination with peginterferon and ribavirin for maximal efficacy. In addition, these agents are associated with high rate of resistance and many have significant side effects. Due to the lack of a culture system for infectious HCV, the search for new HCV drugs has been greatly hampered. […] High-throughput screening (HTS) with an infectious HCV system would cover the complete spectrum of potentially druggable targets in all stages of HCV lifecycle, and would have more biological relevance than other cell-based assays. Moreover, targeting several key processes in the viral life cycle may not only increase antiviral efficacy; more importantly, it may also reduce the capacity of the virus to develop resistance to the compound. The goal of this project is to identify novel HCV inhibitors as new therapies for hepatitis C, using a highly sensitive and specific assay platform which is based on a HCV infectious cell culture system established in the laboratory and adapted for high-throughput HCV drug screen. NIH Chemical Genomics Center [NCGC] NIH Molecular Libraries Probe Centers Network [MLPCN] MLPCN Grant: MH095511 Assay Submitter (PI): Jake Liang, NIDDK
The assay will start with plating 1,000 cells/well in 3 µL volume and culture for 4 h. Then 23 nL of compounds from the library collection will be added to each well, followed by adding 2.5 µL of HCVcc-Cre virus (~ 0.5 moi) and further cultured for 44 h before the luciferase assay. A volume of 4.5 µL luciferase substrates will be added to each well and the plates will be incubated at room temperature for 15 min. and then read for 15 sec. for the luciferase activity
Turning to `Cc1cc2nc(C(F)(F)F)cc(-c3cccs3)n2n1`, the “activity change, negative = inhibition” value was 1.28%. Same read-out and setting: as for `Cc1c(NC(=O)CSc2nnc(-c3cccnc3)n2N)c(=O)n(-c2ccccc2)n1C`, the figure is 26.7%.

Turning to `O=c1c2ccccc2ncn1CCc1ccncc1`, the “activity change, negative = inhibition” value is -0.693%.

Consider `COc1ccc(C)cc1NC(=O)CSc1cccc[n+]1[O-]`, for which the “activity change, negative = inhibition” value is 20.4%. On to `CN(CC(=O)NCCc1ccc(F)cc1)CC(=O)Nc1ccc(F)c(F)c1F`, for which the “activity change, negative = inhibition” value was -17%. The same measure, in the same setting: as for `CCOc1ccccc1C(=O)NCCCn1ccnc1`, the figure is 31.5%. Consider `CCN(CC)CCNC(=O)c1sc2ncn(CC(=O)Nc3ccc(C)c(Cl)c3)c(=O)c2c1C`, for which the Potency was 8.91 µM (active). As for `O=C(Nc1ccccc1C(=O)N1CCOCC1)c1ccc(CSc2ccccc2)cc1`, the “activity change, negative = inhibition” value is -26%.

With `CC(=O)Cn1cnc2c(cnn2-c2ccccc2)c1=O`, the “activity change, negative = inhibition” value was -0.203%.

Consider `COC(=O)CCCCCN1C(=O)NC(c2ccc(-c3ccccc3)cc2)C(C(=O)OCc2ccccc2)=C1C` (stereo not given), for which the activity change, negative = inhibition is 4.51% [at 8.37 µM]. Consider `CCCCCCSc1ccc([C@@H]2[C@H]3C(=O)N(CC)C(=O)[C@H]3[C@]3(C(=O)OC)CCCCN23)cc1`, for which the “activity change, negative = inhibition” value was -3.35%.

As to `CCCOC(=O)Nc1sc2c(c1C(=O)OCC)CCC2`, the Potency was 10 µM (active). The same measure, in the same setting: as for `CCCOc1ccc(C(=O)C(CCC(CNCC)C(=O)c2ccc(OCCC)cc2)CNCC)cc1` (stereo not given), the figure is 5.01 µM (active).

Regarding `N#CCCN(C(=O)COC(=O)c1ccc(S(=O)(=O)N2CCCCCC2)cc1)c1ccccc1`, the “activity change, negative = inhibition” value is -2.62%. As for `COc1cc(/C=C/C(=O)OCC(=O)N2CCOCC2)ccc1OCC#N`, the “activity change, negative = inhibition” value is 3.73%. For the molecule `Cc1ccccc1OCC(O)CN1CCN(c2ccccn2)CC1` (stereo not given), the “activity change, negative = inhibition” value is 1.82%. With `COc1ccc2nc(Nc3nc4ccc(NC(C)=O)cc4s3)sc2c1`, the Potency was 12.6 µM (active).

Consider `CN(C)CC(O)COc1ccc(C(C)(C)c2ccc(OCC(O)CN(C)C)cc2)cc1` (stereo not given), for which the Potency was 10 µM (active).

`Cc1cccc(-c2ncc(CN3CCC(CO)(CCCc4ccccc4)CC3)cn2)c1`: the Potency was 10 µM (active). Consider `CN(c1ccccc1)S(=O)(=O)c1cccc(C(=O)NNC(=O)c2ccncc2)c1`, for which the activity change, negative = inhibition was -10.3% [at 8.37 µM]. For `Oc1ccc(CN2CCN(c3ncccn3)CC2)cc1`, the “activity change, negative = inhibition” value is 7.41%.

Consider `c1csc(-c2cn3c(n2)SCC3)c1`, for which the “activity change, negative = inhibition” value is 0.455%. On the same count and under the same terms, as for `CCOC(=O)CSc1nnc(CNc2ccc(F)cc2)o1`, the figure is 2.35%; as for `OCCN1CCN(CCO)C1=S`, 3.26%.

Regarding `NC(=O)C1CCN(C(=O)COc2cccc3cccnc23)CC1`, the “activity change, negative = inhibition” value was 19.5%. `CCOc1ccc2ccccc2c1/C=N/NC(=O)c1c(C)cc(C)[nH]c1=O`: the “activity change, negative = inhibition” value is -20.3%. On the same count and under the same terms, in the case of `O=C(CCCO)N/N=C/c1cc(Br)ccc1O` it was 12.6%; in that of `Cc1c(Cl)c([N+](=O)[O-])nn1CCCC(=O)Nc1cc(Cl)ccc1Cl`, -20.9%.

With `CC[C@]12c3[nH]c4ccc(Cl)cc4c3CCN1C(=O)[C@@H](CC(=O)NCCCOC)C[C@@H]2C(=O)N1CCN(C(=O)C2CC2)CC1`, the “activity change, negative = inhibition” value is -19.7%. For `CN(C(=O)c1cccc(NC(=O)Cc2cccc(NC(=O)C3CCCN(C(=O)C4CC4)C3)c2)c1)C1CCC1` (stereo not given), the activity change, negative = inhibition was -22.6% [at 8.37 µM]. Still for that read-out and setting: as for `O=C(Cc1ccc(NC(=O)C2CCCN(C(=O)CCc3ccccc3)C2)cc1)Nc1ccc(C(=O)N2CCOCC2)cc1` (stereo not given), the figure is -13.7% [at 8.37 µM]; as for `CCOc1ccc(S(=O)(=O)N2CCN(C(=S)NCC3CCCO3)CC2)cc1` (stereo not given), -4.09% [at 8.37 µM]. For the molecule `CCOC(=O)C1(Cc2cccc(OC)c2)CCN(C(C)CC(C)(C)O)CC1` (stereo not given), the “activity change, negative = inhibition” value was -11%.

For `COCCN(Cc1cc2cc3c(cc2nc1Cl)OCO3)C(=O)c1cccc(C)c1`, the Potency was 12.6 µM (active). Regarding `Cc1occc1C(=O)Nc1cccc(S(=O)(=O)N2CCOCC2)c1`, the “activity change, negative = inhibition” value is -4.28%. On the same count and under the same terms, as for `CC1CCCCC1NC(=O)Cn1cnc2c1c(=O)n(C)c(=O)n2C` (stereo not given), the figure is -3.41%; as for `CCOC(=O)C1=C(C)NC(=O)NC1c1ccccc1` (stereo not given), 6.14%. On the same count and under the same terms, in the case of `O=C(N/N=C/c1ccc2c(c1)OCO2)c1ccc(Cn2cc([N+](=O)[O-])cn2)o1` it was 5.24%; in that of `CN(CC(=O)Nc1ccc(N2CCOCC2)cc1)CC(=O)Nc1ccccc1[N+](=O)[O-]`, 0.537%; in that of `COc1ccccc1NC(=O)COC(=O)CNC(=O)C1CCCCC1`, -14.3%. `Cc1cc(C)c(CN2CCN(C(=O)Cn3ccc(NC(=O)OCc4ccccc4)nc3=O)CC2)c(C)c1`: the Potency was 4.47 µM (active). Consider `Cc1ccc([C@@H]2CC=C(C(=O)O)[C@H](c3cccc(Cl)c3)N2S(=O)(=O)c2ccc(C)cc2)cc1`, for which the “activity change, negative = inhibition” value was 23.6%.

`COc1ccc([C@H]2CC(=O)C=C(/C=C/c3ccccc3)C2)cc1`: the “activity change, negative = inhibition” value is 1.94%. `CCOC(=O)c1ccc(NC(=O)Cn2cnc3cc(C)c(C)cc32)cc1`: the Potency is 3.55 µM (active).

For the molecule `CN(C(=O)c1cccc(NC(=O)Cc2ccc(NC(=O)C3CCN(C(=O)C4CCCCC4)CC3)cc2)c1)C1CCC1`, the activity change, negative = inhibition was -11.4% [at 8.37 µM]. With `COc1ccc2nc(NC(=O)c3ccc(Br)s3)sc2c1`, the “activity change, negative = inhibition” value was -20.9%. In the case of `CC(C)(C)OC(=O)N(Cc1ccccc1)Cc1ccc(OCc2cccc(NC(=O)c3ccccc3)c2)cc1`, the activity change, negative = inhibition was -4.99% [at 8.37 µM]. Take `CSc1ncccc1C(=O)Nc1ccc2c(c1)OCO2`: the “activity change, negative = inhibition” value was 3.31%. Regarding `CNC(=O)c1ccsc1NC(=O)c1ccc(S(=O)(=O)N2CCOCC2)cc1`, the “activity change, negative = inhibition” value was -5.81%.

In the case of `CC(C)(C)OC(=O)N/N=C/c1cn(-c2ccccc2)nc1-c1cccnc1`, the “activity change, negative = inhibition” value is -16.7%.

(Values after PubChem BioAssay AID651820 (National Center for Advancing Translational Sciences (NCATS), 2012).)
